# Where “and” joins values, the source holds several entries; their conditions need not be identical. Equal entries are not always repeated. Results filed as inconclusive are left out. Calls of active or inactive are those of the source. Calls come from the whole dose curve; as a rule, active = well fitted activation curve with a large enough effect; inconclusive = small, poorly fitted or top-dose-only effect; inactive = flat fitted curve, though single readings scatter.
# Assay: Extended Characterization of HPGD Inhibitors: PGE2 Assay in A549 Cells
# Details: PGE2 HTRF level, 16 h
# Excerpt: The central role of HPGD is to inactivate prostaglandins such as prostaglandin E2 (PGE2) or prostaglandin D2 (PGD2). These prostaglandins are involved in a number of processes, including inflammation, differentiation, and cellular signaling, which makes HPGD an important target for pharmacological intervention. A number of prostaglandins of particular biological interest have been identified as substrates of HPGD. […] Over-production of PGE2 has been reported to promote tumor-associated neovascularization, cell proliferation, and tumor growth. […] In this orthogonal assay, we set out to measure if compounds were able to increase PGE2 production NIH Chemical Genomics Center [NCGC] NIH Molecular Libraries Probe Centers Network [MLPCN] MLPCN Grant: MH084681 Assay Submitter (PI): Structural Genomics Consortium
# A549 cells, LNCaP cells or media were dispensed in 384-well plates (ProxiPlate-384 Plus, PerkinElmer, Shelton, CT) at 5,000 cells/9.9 uL/well using a CappAero384 multichannel pipette (Odense, Denmark). Separately on the plate, 10 uL of PGE2 calibration standards at a starting assay concentration of 5,000 pg/mL (1:2 dilution, 12-points, n = 1, prepared in media, Cisbio, Bedford, MA) were dispensed. Compounds (100 nL, final concentration range from 41.9 nM to 100 uM) were transferred using an ATS Acoustic Liquid Dispenser (EDC Biosystems, Fremont, CA). After being mixed using an automated liquid handler (CyBio, Jena, Germany), samples were incubated (37 deg C, 5% CO2, under a humidified atmosphere) for 16 hours. PGE2 labeled conjugates were added to each well, first 5 uL of PGE2-d2, followed by 5 uL of anti-PGE2-cryptate, centrifuged (1,500 rpm, 15 sec) and incubated (RT, protected from light) for 5 hours. Time-resolved fluorescence intensity (320 nm excitation, 615 and 665 nm emission) was measured using an Envision plate reader (PerkinElmer). Data was expressed as the ratio of 665 nm/615 nm emissions. Concentration (pg/mL) of samples were calculated from a 4-parameter logistic calibration curves of the PGE2 standards.
row,SMILES,Potency
1,COc1ccc(CSc2nc3ncc(Br)cc3[nH]2)cc1F,7.43 µM (active)
2,Clc1ccc(CSc2nc3ncc(Br)cc3[nH]2)cc1,16.6 µM (active)
3,Brc1cnc2nc(SCc3ccccn3)[nH]c2c1,5.9 µM (active)
4,COc1ccccc1-n1cnc2cc(C(=O)N3CCCCC3)ccc21,16.6 µM (active)
5,COc1cccc(-n2cnc3cc(C(=O)N4CCCCC4)ccc32)c1,0.833 µM (active)
6,Cc1cc(-c2nnc3n2CCCCC3)c(C)n1-c1ccc(Br)cc1,0.59 µM (active)
7,Brc1cnc2nc(SCc3ccncc3)[nH]c2c1,0.833 µM (active)
8,O=C(c1ccc2c(c1)ncn2-c1cccc(C(F)(F)F)c1)N1CCCCC1,2.64 µM (active)
9,Cc1cccc(-n2cnc3cc(C(=O)N4CCCCCC4)ccc32)c1,2.96 µM (active)
10,Brc1cnc2nc(SCc3cccnc3)[nH]c2c1,8.33 µM (active)
11,Cc1cc(-c2nnc3n2CCCCC3)c(C)n1-c1ccncc1,33.2 µM (active)
12,Cc1ccc(-n2c(C)cc(-c3nnc4n3CCCCC4)c2C)cc1,0.166 µM (active)
13,COc1ccc(-n2cnc3cc(C(=O)N4CCCCC4)ccc32)cc1,0.662 µM (active)
14,Cc1cc(-c2nnc3n2CCCCC3)c(C)n1-c1ccc(F)cc1,0.662 µM (active)
15,Clc1cccc(CSc2nc3ncc(Br)cc3[nH]2)c1,0.296 µM (active)
16,Cc1cccc(-n2cnc3cc(C(=O)N4CCCCC4)ccc32)c1,0.469 µM (active)
17,CCOC(=O)c1ccc(-n2cnc3cc(C(=O)N4CCCCC4)ccc32)cc1,1.87 µM (active)
18,Cc1cc(-c2nnc3n2CCCCC3)c(C)n1-c1cccc(C#N)c1,2.64 µM (active)
19,N#Cc1ccc(CSc2nc3ncc(Br)cc3[nH]2)cc1,0.332 µM (active)
20,Cc1cccc(-n2cnc3cc(C(=O)N4CCCC(C)(C)C4)ccc32)c1,0.743 µM (active)

row,SMILES,Potency
1,CC(C)c1cccc(-n2cnc3cc(C(=O)N4CCCCC4)ccc32)c1,2.35 µM (active)
2,CC(C)(C)c1ccc(-n2cnc3cc(C(=O)N4CCCCC4)ccc32)cc1,20.9 µM (active)
3,c1ccc(-n2cc(-c3nnc4n3CCCCC4)c3ccccc32)cc1,1.66 µM (active)
4,Cc1cc(-c2nnc3n2CCCCC3)c(C)n1-c1ccc(C(F)(F)F)cc1,0.833 µM (active)
5,Cc1cccc(-n2cnc3cc(C(=O)N4CCCC(C(F)(F)F)C4)ccc32)c1 (stereo not given),1.32 µM (active)
6,N#Cc1ccccc1CSc1nc2ncc(Br)cc2[nH]1,372 nM (active) and 7.43 µM (active) and 743 nM (active)
7,O=[N+]([O-])c1cccc(CSc2nc3ncc(Br)cc3[nH]2)c1,0.418 µM (active)
8,O=[N+]([O-])c1ccccc1CSc1nc2ncc(Br)cc2[nH]1,0.148 µM (active)
9,CC(C)(C)n1cnc2cc(C(=O)N3CCCCC3)ccc21,2.09 µM (active)
10,Cc1cc(-c2nnc3n2CCCCC3)c(C)n1-c1ccccn1,26.4 µM (active)
11,Cc1cc(-c2nnc3n2CCCCC3)c(C)n1-c1ccccc1,372 nM (active) and 2.64 µM (active)
12,Cc1ccc(-n2cnc3cc(C(=O)N4CCCCC4)ccc32)cc1,0.469 µM (active)
13,Cc1cccc(-n2cnc3cc(C(=O)N4CCC(Br)CC4)ccc32)c1,1.18 µM (active)
14,Cc1cccc(-n2cnc3cc(C(=O)N4CCCC4)ccc32)c1,1.87 µM (active)
15,O=[N+]([O-])c1ccc(CSc2nc3ncc(Br)cc3[nH]2)cc1,0.235 µM (active)
16,CCCCC[C@H](O)/C=C/[C@H]1[C@H](O)CC(=O)[C@@H]1C/C=C\CCCC(=O)O,0.148 µM (active)
17,CCCCn1cnc2cc(C(=O)N3CCCCC3)ccc21,2.96 µM (active)
18,N#Cc1cccc(CSc2nc3ncc(Br)cc3[nH]2)c1,7.43 µM (active)
19,Cc1cc(-c2nnc3n2CCCCC3)c(C)n1-c1cccc(Cl)c1,0.59 µM (active)
20,CC(C)(C)c1cccc(-n2cnc3cc(C(=O)N4CCCCC4)ccc32)c1,18.7 µM (active)
